Several values for one entry are separate records, joined by “and”; a condition that tells them apart may be missing. Equal entries are not always repeated. Results filed as inconclusive are left out. Activity calls are given as the source filed them. Unless noted, the call rests on the fitted dose curve; in most records, active means well fitted curve in the direction sought with a large enough effect; inconclusive means small, poorly fitted or top-dose-only effect, or another doubt; inactive means no such curve, though single readings can be large; an effect the other way counts as inactive or inconclusive.
Legend:
[1] = biological target: Estrogen receptor (Homo sapiens) (UniProt P03372); assay: qHTS assay for small molecule antagonists of estrogen receptor alpha signaling (AID 588513; active means well fitted curve in the direction sought with a large enough effect in the signal ratio, with a control signal flat, not every such curve was filed as active; the % refers to the signal ratio; further: potency means the concentration at half of the fitted maximal effect)
Outline: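 Cells were plated at 5000/well and incubated 4 h at 37 C. Compounds were added as 1:2 dilution series, duplicates. 17-beta-estradiol (0.5nM final) was added for 18 h before CCF4 detection.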

[2] = biological target: Estrogen receptor (Homo sapiens) (UniProt P03372); assay: qHTS assay for small molecule agonists of estrogen receptor alpha signaling (AID 588514; calls by dose curve;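 further: 0% = vehicle only and 100% = reference agonist; nearly all actives have a fitted effect of over 70% in size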)
Outline: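 EC50 and efficacy came from Hill fits of beta-lactamase reporter signal (CCF4 dye, 2 h at room temperature) scaled between DMSO and 20 nM 17-beta-estradiol. Agonist mode: HEK293 ER-alpha-UAS-bla cells in charcoal/dextran-stripped serum medium, 18 h compound exposure at 37 C.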

[3] = biological target: Glucocorticoid receptor (Homo sapiens) (UniProt P04150); assay: qHTS assay for small molecule antagonists of glucocorticoid receptor signaling (AID 588533; active means well fitted inhibition curve with a large enough effect in the signal ratio, with a control signal flat, not every such curve was filed as active; the % refers to the signal ratio;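 further: cells stimulated with 2 nM dexamethasone as agonist; on the % scale 0 is the no-effect control and ±100 the full control effect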)
Outline: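 Antagonist-mode qHTS: compound titrations added to GRE-bla HeLa cells, then dexamethasone 2 nM final; 18 h, 37 C. CCF4 FRET fluorescence normalized to dexamethasone and DMSO; IC50 from Hill fit.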

[4] = biological target: Vitamin D3 receptor (Homo sapiens) (UniProt P11473); assay: qHTS assay for small molecule antagonists of vitamin D receptor signaling (AID 588541; calls by dose curve;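 further: receptor activated by calcitriol during compound treatment; series mostly up to about 77 µM; on the % scale 0 is the no-effect control and ±100 the full control effect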)
Outline: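 Antagonist-mode beta-lactamase reporter assay: HEK293T VDR-UAS-bla cells were exposed to titrated compound alongside 1-alpha,25-dihydroxyvitamin D3 at 3 nM final for 16 h. Values were normalized to the 50 nM agonist control and DMSO basal, with IC50 and efficacy from Hill equation fits.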

[5] = qHTS assay for small molecule agonists of retinoid X receptor alpha signaling (AID 588544; calls by dose curve;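 on activation: 0% = DMSO basal wells and 100% = reference agonist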); settings: HEK293T RXRa-UAS-bla, beta-lactamase reporter, 18 h; 530 nm emission
[6] = biological target: Retinoic acid receptor RXR-alpha (Homo sapiens) (UniProt P19793); assay: as above
[7] = biological target: Thyroid hormone receptor beta (Homo sapiens) (UniProt P10828); assay: qHTS assay for small molecule agonists of thyroid hormone receptor beta signaling (AID 588545; calls by dose curve;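 further: 0% = DMSO only and 100% = 10 nM T3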)
Outline: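 Compounds were tested as agonists in TR-UAS-bla-GripTite HEK 293 cells. After 18 hrs at 37 C, CCF4 substrate was added and fluorescence read after 2 hrs at room temperature.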

[8] = qHTS assay for small molecule antagonists of retinoid X receptor alpha signaling (AID 588546; active means well fitted inhibition curve with a large enough effect in the signal ratio, with a control signal flat, not every such curve was filed as active; the % refers to the signal ratio;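 further: cells stimulated with 9-cis-retinoic acid as agonist; on the % scale 0 is the no-effect control and ±100 the full control effect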); settings: HEK293T RXRa-UAS-bla, beta-lactamase ratio, antagonist mode; measured here: W530 green channel, cytotoxicity proxy
Outline: (§1)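 Beta-lactamase reporter inhibition, read as CCF4 fluorescence ratio (ex 405, em 460/530 nm) after 2 h at RT. HEK293T UAS-bla cells, 2500/well, were stimulated with 9-cis-RA at 500 or 100 nM final alongside test compound for 18 h at 37 C.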

[9] = biological target: Retinoic acid receptor RXR-alpha (Homo sapiens) (UniProt P19793); assay: as above; settings: HEK293T RXRa-UAS-bla, beta-lactamase ratio, antagonist mode
Outline: as §1

[10] = qHTS assay for environmental chemicals that activate the Aryl hydrocarbon Receptor (AhR) signaling pathway (AID 651777); settings: 1A2-DRE human hepatoma cells, luciferase, 24 h; activation: stronger effect = higher value; further: % of control where 0% means no effect; nearly all actives have a fitted effect of over 15% in size
Outline: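 Concentration–response screening used 1,200 1A2-DRE cells per well, 24 hr compound exposure (37 C, 5% CO2), and One-Glo luminescence as the AhR-driven CYP1A2 reporter signal.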

[11] = biological target: Peroxisome proliferator-activated receptor alpha (Homo sapiens) (UniProt Q07869); assay: qHTS assay for small molecule agonists of the peroxisome proliferator-activated receptor alpha (PPARalpha) signaling pathway (AID 651778); settings: PathHunter PPARalpha complementation, chemiluminescence, 6 h; max response: stronger effect = higher value; further: % of control where 0% means no effect
Outline: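 Chemiluminescence from complemented enzyme reported PPARalpha activation in cells after 6 hr of compound treatment at 37 C. The detection reagent was incubated for 60 min at room temperature, and compounds were scored as agonists.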

[12] = qHTS assay for small molecule agonists of the antioxidant response element (ARE) signaling pathway measured by Nrf2-dependant transcriptional activity (AID 720636; active means well fitted curve in the direction sought with a large enough effect in the repeat runs; an effect the other way counts as inactive or inconclusive;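 further: HepG2 cells with an ARE-driven luciferase reporter; % of control where 0% means no effect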)
Outline: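 Attachment 6 hr at 37 C, then compound versus DMSO vehicle for 16 hr in ARE-luc HepG2 cells (1% dialyzed FBS); luminescence recorded 30 min after ONE-Glo addition at room temperature.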

[13] = qHTS assay for small molecule agonists of the antioxidant response element (ARE) signaling pathway measured by Nrf2-dependant transcriptional activity - cell viability counter screen (AID 720653; active means well fitted curve in the direction sought with a large enough effect in the repeat runs; an effect the other way counts as inactive or inconclusive; further: potency means the concentration at half of the fitted maximal effect; on max response: on the % scale 0 is the no-effect control and ±100 the full control effect); settings: ARE-bla HepG2 viability, CellTiter-Glo ATP luminescence, 16 h; max response: stronger effect = lower value
Outline: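 Cytotoxicity counter screen: intracellular ATP quantified by CellTiter-Glo luminescence in the same ARE-bla HepG2 plates, after 16 h compound exposure and a 2 h beta-lactamase substrate step.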

[14] = qHTS assay for cell viability of HEK293 cells (AID 743288); settings: ATP luminescence (CellTiter-Glo), 18 h; max response: stronger effect = lower value; further: nearly all actives have a fitted effect of over 50% in size; further: potency means the concentration at half of the fitted maximal effect
Outline: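 Quantitative high-throughput screen: compounds were pinned onto parental HEK293 cells (2,000 per well) after a minimum 5 h settling at 37 C, incubated 18 h at 37 C, and intracellular ATP measured by luciferase luminescence.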

[15] = qHTS assay for cell viability of the p53RE-bla HCT-116 cell line (AID 743292); further: nearly all actives have a fitted effect of over 55% in size; further: potency means the concentration at half of the fitted maximal effect
Outline: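 Compound-exposed HCT-116 (p53RE-bla) cells, 4,000 per well, were kept 16 h at 37 C following a 5 h preincubation. Cell number was estimated from total ATP by CellTiter-Glo luminescence read after 30 min at room temperature.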

[16] = biological target: Nuclear receptor subfamily 1 group I member 2 (Rattus norvegicus) (UniProt Q9R1A7); assay: qHTS assay for small molecule activators of the rat pregnane X receptor (rPXR) signaling pathway (AID 651751; call rule not given here; further: 0% is about no effect); settings: rPXR reporter cells, luciferase (One-Glo), 24 h
[17] = biological target: Peroxisome proliferator-activated receptor delta (Homo sapiens) (UniProt Q03181); assay: qHTS assay for small molecule agonists of peroxisome proliferator-activated receptor delta signaling (AID 588534; calls by dose curve;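 further: 0% = DMSO basal wells and 100% = positive control agonist at 10 µM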)
Outline: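 Agonist-mode beta-lactamase reporter readout (CCF4 dye, 2 h at RT) after 18 h at 37 °C exposure to a titration; Hill-equation fitting gave EC50 and maximal response.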

[18] = qHTS assay for small molecule activators of the p53 signaling pathway (AID 651743; active means well fitted activation curve with a large enough effect in the signal ratio, not every such curve was filed as active; the % refers to the signal ratio; further: series mostly up to about 92 µM; % of control where 0% means no effect); settings: HCT-116 p53RE-bla, beta-lactamase FRET ratio, 16 h; activation: stronger effect = higher value
Outline: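 After 16 hours compound treatment at 37 C, HCT-116 cells stably expressing p53RE-driven beta-lactamase were loaded with LiveBLAzer B/G FRET substrate for 2 hours at room temperature. Fluorescence intensity served as the p53 activation read-out.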

[19] = biological target: Peroxisome proliferator-activated receptor gamma (Homo sapiens) (UniProt P37231); assay: qHTS assay for small molecule agonists of peroxisome proliferator-activated receptor gamma signaling (AID 588536; active means well fitted curve in the direction sought with a large enough effect in the signal ratio, with a control signal flat, not every such curve was filed as active; the % refers to the signal ratio;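 further: 0% = DMSO basal wells and 100% = rosiglitazone at 2 µM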)
Outline: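 Using GeneBLAzer HEK293 cells, response was quantified by CCF4 fluorescence and normalized between basal DMSO (0%) and rosiglitazone 2 uM (100%); curves yielded half-maximal stimulation concentration and efficacy.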

[20] = biological target: Peroxisome proliferator-activated receptor gamma (Homo sapiens) (UniProt P37231); assay: qHTS assay for small molecule antagonists of peroxisome proliferator-activated receptor gamma signaling (AID 588537; active means well fitted inhibition curve with a large enough effect in the signal ratio, with a control signal flat, not every such curve was filed as active; the % refers to the signal ratio;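 further: reporter cells co-stimulated with 50 nM rosiglitazone agonist during compound treatment; % of control where 0% means no effect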)
Outline: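 Antagonist-mode β-lactamase reporter screen run as a titration series. HEK293 PPARγ-UAS-bla cells are stimulated with rosiglitazone (50 nM final) for 16 h, then CCF4 is read at 460/530 nm. Data are scaled between DMSO and rosiglitazone and fitted to the Hill equation.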

Chain of Retinoic acid receptor RXR-alpha (Homo sapiens) (P19793 whole entry, looked up): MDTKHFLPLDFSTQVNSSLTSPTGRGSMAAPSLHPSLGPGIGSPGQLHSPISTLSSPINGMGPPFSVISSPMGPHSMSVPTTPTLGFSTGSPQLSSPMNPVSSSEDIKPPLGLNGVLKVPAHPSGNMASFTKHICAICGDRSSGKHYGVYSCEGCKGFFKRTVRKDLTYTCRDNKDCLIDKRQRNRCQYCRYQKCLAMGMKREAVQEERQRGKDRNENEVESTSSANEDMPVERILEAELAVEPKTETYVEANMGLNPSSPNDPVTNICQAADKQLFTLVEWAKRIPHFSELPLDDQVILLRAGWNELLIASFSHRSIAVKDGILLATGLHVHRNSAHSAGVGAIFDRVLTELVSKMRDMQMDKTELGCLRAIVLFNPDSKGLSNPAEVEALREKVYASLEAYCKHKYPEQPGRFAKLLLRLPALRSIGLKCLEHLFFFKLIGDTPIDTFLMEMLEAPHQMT
Chain of Estrogen receptor (Homo sapiens) (P03372 whole entry, looked up): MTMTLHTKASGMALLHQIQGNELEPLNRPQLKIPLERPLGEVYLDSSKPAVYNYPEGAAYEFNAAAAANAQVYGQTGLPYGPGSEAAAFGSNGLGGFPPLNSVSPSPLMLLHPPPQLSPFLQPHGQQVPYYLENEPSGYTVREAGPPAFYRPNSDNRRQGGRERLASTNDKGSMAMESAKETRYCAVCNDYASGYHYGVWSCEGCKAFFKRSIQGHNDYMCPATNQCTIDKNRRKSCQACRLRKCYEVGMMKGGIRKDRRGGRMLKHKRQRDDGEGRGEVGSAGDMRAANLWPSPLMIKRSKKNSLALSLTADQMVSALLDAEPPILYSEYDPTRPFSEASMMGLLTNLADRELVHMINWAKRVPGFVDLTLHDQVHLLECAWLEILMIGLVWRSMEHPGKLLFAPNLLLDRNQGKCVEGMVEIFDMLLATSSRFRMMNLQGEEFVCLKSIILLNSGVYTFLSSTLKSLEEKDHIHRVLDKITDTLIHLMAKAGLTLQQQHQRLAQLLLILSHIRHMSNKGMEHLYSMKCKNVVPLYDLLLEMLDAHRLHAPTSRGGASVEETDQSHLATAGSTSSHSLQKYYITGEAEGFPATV
Chain of Nuclear receptor subfamily 1 group I member 2 (Rattus norvegicus) (Q9R1A7 whole entry, looked up): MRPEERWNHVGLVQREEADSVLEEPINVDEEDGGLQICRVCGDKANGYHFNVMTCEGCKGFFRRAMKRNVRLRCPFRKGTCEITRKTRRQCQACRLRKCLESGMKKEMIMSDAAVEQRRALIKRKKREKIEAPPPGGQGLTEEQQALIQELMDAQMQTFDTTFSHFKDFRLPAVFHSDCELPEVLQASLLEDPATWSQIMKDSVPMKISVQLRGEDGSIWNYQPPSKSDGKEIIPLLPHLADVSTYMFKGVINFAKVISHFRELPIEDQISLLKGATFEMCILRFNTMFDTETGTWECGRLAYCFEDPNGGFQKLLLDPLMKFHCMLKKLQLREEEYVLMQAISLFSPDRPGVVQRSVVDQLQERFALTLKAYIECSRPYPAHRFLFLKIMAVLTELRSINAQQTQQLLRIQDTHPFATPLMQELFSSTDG
Chain of Peroxisome proliferator-activated receptor delta (Homo sapiens) (Q03181 whole entry, looked up): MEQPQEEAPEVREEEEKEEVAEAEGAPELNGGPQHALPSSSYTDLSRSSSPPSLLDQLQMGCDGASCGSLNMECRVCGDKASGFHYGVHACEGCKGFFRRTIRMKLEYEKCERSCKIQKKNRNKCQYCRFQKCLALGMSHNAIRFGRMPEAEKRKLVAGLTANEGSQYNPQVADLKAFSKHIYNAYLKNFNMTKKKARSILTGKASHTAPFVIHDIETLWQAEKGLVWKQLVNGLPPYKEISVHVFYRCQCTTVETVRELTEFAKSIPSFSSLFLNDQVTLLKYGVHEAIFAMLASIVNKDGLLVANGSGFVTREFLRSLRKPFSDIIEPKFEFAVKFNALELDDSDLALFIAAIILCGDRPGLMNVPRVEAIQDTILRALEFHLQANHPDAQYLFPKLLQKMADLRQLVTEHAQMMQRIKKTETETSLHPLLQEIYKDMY
Chain of Peroxisome proliferator-activated receptor alpha (Homo sapiens) (Q07869 whole entry, looked up): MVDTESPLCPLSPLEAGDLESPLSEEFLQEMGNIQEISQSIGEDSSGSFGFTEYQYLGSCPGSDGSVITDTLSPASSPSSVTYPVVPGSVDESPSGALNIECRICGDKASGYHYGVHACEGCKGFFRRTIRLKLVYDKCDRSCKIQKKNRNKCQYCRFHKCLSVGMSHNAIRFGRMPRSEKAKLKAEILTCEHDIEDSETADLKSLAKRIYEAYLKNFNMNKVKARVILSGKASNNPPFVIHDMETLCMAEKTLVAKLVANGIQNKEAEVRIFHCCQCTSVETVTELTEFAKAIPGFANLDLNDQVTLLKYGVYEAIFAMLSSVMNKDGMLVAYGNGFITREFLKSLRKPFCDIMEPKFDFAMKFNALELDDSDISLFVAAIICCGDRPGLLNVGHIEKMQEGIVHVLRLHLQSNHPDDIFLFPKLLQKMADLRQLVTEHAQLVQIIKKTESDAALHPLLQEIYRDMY
Chain of Glucocorticoid receptor (Homo sapiens) (P04150 whole entry, looked up): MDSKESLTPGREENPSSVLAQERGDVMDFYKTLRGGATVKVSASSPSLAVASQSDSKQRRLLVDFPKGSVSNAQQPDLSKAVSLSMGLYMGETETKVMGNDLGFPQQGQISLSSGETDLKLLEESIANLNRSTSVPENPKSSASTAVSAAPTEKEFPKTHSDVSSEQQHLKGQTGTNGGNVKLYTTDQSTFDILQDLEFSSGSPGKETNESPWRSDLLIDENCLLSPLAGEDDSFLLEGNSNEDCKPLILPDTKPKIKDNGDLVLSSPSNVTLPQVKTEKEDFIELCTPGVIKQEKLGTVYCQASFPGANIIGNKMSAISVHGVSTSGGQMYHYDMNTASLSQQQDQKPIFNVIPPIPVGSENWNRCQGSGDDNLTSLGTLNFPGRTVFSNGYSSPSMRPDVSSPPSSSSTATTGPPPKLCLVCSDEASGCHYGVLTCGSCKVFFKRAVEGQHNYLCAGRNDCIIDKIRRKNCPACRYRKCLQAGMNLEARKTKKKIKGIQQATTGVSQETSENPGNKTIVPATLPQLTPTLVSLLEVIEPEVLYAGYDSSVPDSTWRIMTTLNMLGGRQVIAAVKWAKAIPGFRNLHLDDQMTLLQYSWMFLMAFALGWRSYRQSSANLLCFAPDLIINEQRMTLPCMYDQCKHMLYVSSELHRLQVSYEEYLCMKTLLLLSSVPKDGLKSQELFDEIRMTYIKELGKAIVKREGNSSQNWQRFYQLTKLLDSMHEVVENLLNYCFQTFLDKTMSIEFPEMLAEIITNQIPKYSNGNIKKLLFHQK
Chain of Vitamin D3 receptor (Homo sapiens) (P11473 whole entry, looked up): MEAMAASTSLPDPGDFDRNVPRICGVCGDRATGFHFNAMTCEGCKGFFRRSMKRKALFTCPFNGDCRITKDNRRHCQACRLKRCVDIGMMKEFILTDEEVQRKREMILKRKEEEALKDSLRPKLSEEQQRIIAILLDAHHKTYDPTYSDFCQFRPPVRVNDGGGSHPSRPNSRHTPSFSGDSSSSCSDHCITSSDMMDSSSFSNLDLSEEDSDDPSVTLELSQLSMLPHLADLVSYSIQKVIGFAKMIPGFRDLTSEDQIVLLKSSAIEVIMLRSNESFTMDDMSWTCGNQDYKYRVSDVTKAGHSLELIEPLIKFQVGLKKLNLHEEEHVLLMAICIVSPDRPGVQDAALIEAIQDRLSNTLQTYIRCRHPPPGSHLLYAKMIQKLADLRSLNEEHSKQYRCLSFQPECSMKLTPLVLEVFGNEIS
Chain of Peroxisome proliferator-activated receptor gamma (Homo sapiens) (P37231 whole entry, looked up): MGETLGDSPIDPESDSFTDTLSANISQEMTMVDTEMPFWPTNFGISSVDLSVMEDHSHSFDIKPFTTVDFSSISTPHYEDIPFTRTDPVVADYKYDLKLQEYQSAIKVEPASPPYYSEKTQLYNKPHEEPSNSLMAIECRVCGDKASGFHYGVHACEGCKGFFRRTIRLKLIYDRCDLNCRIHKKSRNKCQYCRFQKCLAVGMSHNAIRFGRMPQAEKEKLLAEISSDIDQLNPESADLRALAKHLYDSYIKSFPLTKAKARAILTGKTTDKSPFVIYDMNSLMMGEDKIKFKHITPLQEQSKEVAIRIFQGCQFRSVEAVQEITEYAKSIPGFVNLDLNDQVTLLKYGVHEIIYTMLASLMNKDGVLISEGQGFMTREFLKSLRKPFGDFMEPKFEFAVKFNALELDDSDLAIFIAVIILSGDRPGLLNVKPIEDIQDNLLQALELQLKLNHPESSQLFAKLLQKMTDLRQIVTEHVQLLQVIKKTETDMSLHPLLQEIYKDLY
Chain of Thyroid hormone receptor beta (Homo sapiens) (P10828 whole entry, looked up): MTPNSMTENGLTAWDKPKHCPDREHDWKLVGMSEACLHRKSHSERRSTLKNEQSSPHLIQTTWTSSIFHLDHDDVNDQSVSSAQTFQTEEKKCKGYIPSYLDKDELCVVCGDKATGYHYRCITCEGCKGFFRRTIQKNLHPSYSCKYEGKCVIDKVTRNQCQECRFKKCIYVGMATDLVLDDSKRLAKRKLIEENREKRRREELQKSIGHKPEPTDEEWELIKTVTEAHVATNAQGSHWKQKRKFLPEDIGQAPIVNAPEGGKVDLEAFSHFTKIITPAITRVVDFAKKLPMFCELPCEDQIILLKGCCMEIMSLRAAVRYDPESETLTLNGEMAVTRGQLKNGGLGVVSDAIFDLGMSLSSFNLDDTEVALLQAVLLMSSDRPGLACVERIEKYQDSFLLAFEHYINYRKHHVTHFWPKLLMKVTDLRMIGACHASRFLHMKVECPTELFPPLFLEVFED

C=CCC1=C(C)[C@@H](OC(=O)[C@@H]2[C@@H](C=C(C)C)C2(C)C)CC1=O
6.67%: max response [5]
-5.3%: max response [8]
inactive: Potency [1] | Potency [2] | Potency [3] | Potency [4] | Potency [6] | Potency [7] | max response [9] -11.9% | activation [10] 1.77% | max response [11] 2.33% | Potency [12] | max response [13] -11.6% | max response [14] -2.02% | Potency [15]

CCC[CH2][Sn]([CH2]CCC)[CH2]CCC
active: Potency [1] 15.8 µM [inhibitor] | Potency [13] 15.8 µM | Potency [14] 28.2 µM | Potency [15] 28.2 µM
inactive: Potency [2] | activation [10] -0.508% | max response [11] 1.41% | max response [16] -14%

NS(=O)(=O)C(F)(F)C(F)(F)C(F)(F)C(F)(F)C(F)(F)C(F)(F)C(F)(F)C(F)(F)F
-4.16%: max response [8]
inactive: Potency [1] | Potency [2] | Potency [3] | outcome [17] | Potency [7] | max response [9] -55.1% | activation [18] 13.9% | activation [10] 4% | Potency [12] | max response [13] -2.62% | max response [14] -13.7% | Potency [15] | max response [16] -9.61%

C=CC1(C)OC(=O)N(c2cc(Cl)cc(Cl)c2)C1=O (stereo not drawn)
inactive: Potency [1] | Potency [2] | Potency [3] | outcome [17] | Potency [19] | Potency [20] | Potency [4] | Potency [7] | max response [9] -13.3% | activation [10] -0.237% | max response [11] -2.56% | Potency [12] | max response [13] -7.58% | max response [14] -8.07% | Potency [15] | max response [16] -0.0091%
-0.794%: max response [8]

COC(=O)c1ccccc1S(=O)(=O)NC(=O)N(C)c1nc(C)nc(OC)n1
-8.58%: max response [8]
inactive: Potency [1] | Potency [2] | Potency [3] | outcome [17] | Potency [19] | Potency [20] | Potency [6] | Potency [7] | max response [9] -3.24% | activation [10] 0.249% | max response [11] -1.41% | Potency [12] | max response [13] -4.72% | max response [14] -7.64% | Potency [15] | max response [16] 0.907%
-6.9%: max response [5]

Clc1ccc([C@]2(Cn3cncn3)C[C@@H](Br)CO2)c(Cl)c1
-15.6% and -7.06%: max response [8]
inactive: Potency [1] | Potency [2] | Potency [3] | outcome [17] | Potency [19] | Potency [4] | Potency [7] | max response [9] -12.9% and -9.53% | activation [18] -0.258% and -3.95% | activation [10] 3.17% and 2.53% | max response [11] -0.572% and -0.644% | Potency [12] | max response [13] -16.1% and 0.925% | max response [14] -21.9% and -13.3% | Potency [15]

COP(=O)(OC)Oc1ccc([N+](=O)[O-])cc1
inactive: Potency [1] | Potency [2] | Potency [7] | activation [10] 0.442% | max response [11] -5.35% | Potency [12] | max response [13] -1.73% | max response [14] -12.8% | Potency [15] | max response [16] -1.53%
